Results from PubChem BioAssay (NCATS).
Results filed as inconclusive are left out. A call without a number means that no potency is given here. A number with no mark means an inactive call. The source made the active and inactive calls. Calls follow the shape of the dose curve; as a rule, active = well fitted inhibition curve with a large enough effect; inconclusive = small, poorly fitted or top-dose-only effect; inactive = flat fitted curve, though single readings scatter.

What follows are compounds tested on Zika virus NS2B-NS3 protease (assay: Primary screen GU AMC qHTS for Zika virus inhibitors (AID 1347154; also: nearly all actives have a fitted effect of over 70% in size)). Conditions: Zika NS2B-NS3 unlinked protease, AMC fluorogenic substrate; series mostly up to 54.1 µM.
Procedure, shortened: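 Unlinked Zika NS2B hydrophilic domain–NS3 protease complex at 25 nM in 10 mM Tris-HCl pH 8.0, 0.01% Tween 20, with an AMC peptide substrate. Fluorescence change (340/450 nm) over 15 min at room temperature, normalized to controls, fitted to 4-parameter Hill.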
In the case of `COc1ccc(CN(CCN(C)C)c2ncccn2)cc1`, the Potency is reported as “inactive”.
`Cc1ccc2c(Br)cc(Br)c(O)c2n1` was tested, and the Potency was “inactive”.
For `CC(C)(C)NCC(O)COc1cccc2c1C[C@H](O)[C@H](O)C2` (stereo not given in full), the Potency was “inactive”.
`O=C(O)c1ccc(S(=O)(=O)N(Cl)Cl)cc1` was tested, and the Potency was “inactive”.
In the case of `C=C[C@H]1CN2CC[C@H]1C[C@@H]2[C@@H](O)c1ccnc2ccc(OC)cc12`, the Potency is reported as “inactive”.
In the case of `CCc1nn(CCCN2CCN(c3cccc(Cl)c3)CC2)c(=O)n1CCOc1ccccc1`, the Potency is reported as “inactive”.
With `CN1CCN(c2cc3c(cc2F)c(=O)c(C(=O)O)cn3-c2ccc(F)cc2)CC1` the Potency was “inactive”.
For `CC(C)[C@@H]1CC[C@@H](C)CC1=O`, the Potency was “inactive”.
For `NCc1ccccc1Sc1ccccc1CO`, the Potency was “inactive”.
`NC(=S)N/N=C/c1cccnc1` was tested, and the Potency was “inactive”.
With `C#C[C@]1(O)CC[C@H]2[C@@H]3CCc4cc(OC)ccc4[C@H]3CC[C@@]21C` the Potency was “inactive”.
With `CCN(CC)CCOC(=O)C(Cc1cccc2ccccc12)CC1CCCO1` (stereo not given) the Potency was “inactive”.
`Cc1cn([C@H]2C[C@H](F)[C@@H](CO)O2)c(=O)[nH]c1=O` was tested, and the Potency was “inactive”.
With `O=C1C(CCS(=O)c2ccccc2)C(=O)N(c2ccccc2)N1c1ccccc1` (stereo not given) the Potency was “inactive”.
Work on `N=C(N)N1CCc2ccccc2C1` yielded an activity change, negative = inhibition of 1.62% [at 4.99 µM].
For `O=C(Nc1ccc([N+](=O)[O-])cc1)Nc1ccc([N+](=O)[O-])cc1`, the Potency was “inactive”.
For `CC(=O)NCCCCCC(=O)O`, the Potency was “inactive”.
In the case of `COc1cc(N)c(Cl)cc1C(=O)NC1CCN(Cc2ccccc2)CC1`, the Potency is reported as “inactive”.
With `NC(=O)n1c(O)c(C(=O)c2cccs2)c2cc(Cl)ccc21` the Potency was “inactive”.
`CCCCCCCCCCCCCCC[C@H](O)[C@@H](N)CO` was tested, and the Potency was “inactive”.
